Potency and activity (max response) data for 16 compounds are collected here from PubChem BioAssay (NCATS).

Experiment [1] can be described thus: Viability qHTS for spleen associated tyrosine kinase inhibitor (SYKi) naive MV4-11 cells (AID 1963823). Note: nearly all actives have a fitted effect of over 40% in size. The method, boiled down: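 SYKi-naive MV4-11 AML cells, 500 per well, were exposed to library compounds for 72 hr at 37 C, 5% CO2. Viability was then read by CellTiter-Glo luminescence after 10 min at room temperature.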
A general note: In qHTS, concentration-response curves come from the screen itself.

Experiment [2] can be described thus: Viability qHTS for spleen associated tyrosine kinase inhibitor (SYKi) drug resistant MV4-11 cells (AID 1963824). Note: nearly all actives have a fitted effect of over 35% in size. In a few lines: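 SYK inhibitor-resistant MV4-11 AML cells, 500 per well, added to predispensed compounds and incubated 72 hr at 37 C, 5% CO2. Viability measured by CellTiter-Glo luminescence after 10 min at room temperature.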
The nature of experiment [3]: Quantitative highthroughput screen to assess conditional lethalithy of NOMO1 cells grown in RPMI1640 with untreated serum (RPMI+s) (AID 1963876).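 For Viability: 100% = DMSO wells and 0% = empty wells without cells.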 Note: nearly all actives have a fitted effect of over 35% in size. The method, boiled down:
(§1)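 Each medium arm—HPLM with 10% dialyzed FBS, or RPMI1640 with 5 mM glucose and 10% untreated or dialyzed FBS—was screened against an 11-point, 3-fold compound titration for 48 h at 37 °C, with CellTiter-Glo luminescence as endpoint.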

Experiment [4] is described as follows: Quantitative highthroughput screen to assess conditional lethalithy of NOMO1 cells grown in RPMI1640 with dialyzed fetal bovine serum (RPMI+ds) (AID 1963877).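 For Viability: series mostly up to about 46 µM; 100% = DMSO control wells and 0% = empty wells.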 Note: nearly all actives have a fitted effect of over 30% in size. In a few lines:
as §1

A short description of experiment [5]: Quantitative highthroughput screen to assess conditional lethalithy of P12 Ichikawa cells grown in Human Plasma-Like Medium with dialyzed fetal bovine serum (HPLM+ds) (AID 1963879). For Viability: series mostly up to about 46 µM. Note: nearly all actives have a fitted effect of over 35% in size. To be noted: Potency: viability. The method, boiled down:
as §1

Experiment [6] is described as follows: Quantitative highthroughput screen to assess conditional lethalithy of P12 Ichikawa cells grown in RPMI1640 with dialyzed fetal bovine serum (RPMI+ds) (AID 1963880).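 For Viability: 100% = DMSO wells and 0% = empty wells on each plate.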 Note: nearly all actives have a fitted effect of over 35% in size. To be noted: Potency: P12-Ichikawa viability. The method, boiled down: as §1
The nature of experiment [7]: Quantitative highthroughput screen to assess conditional lethalithy of P12 Ichikawa cells grown in RPMI1640 with untreated serum (RPMI+s) (AID 1963881).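 For Viability: series mostly up to about 46 µM; 100% = DMSO wells and 0% = empty wells without cells.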 Note: nearly all actives have a fitted effect of over 35% in size. Particulars: Potency: viability. In a few lines: as §1
Experiment [8] is described as follows: Cellular viability qHTS for adrenocortical cancer (ACC) cell line SW-13 (AID 1963989).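 For activity (max response): cells grown in serum-free medium with ITS supplement; % is set by controls: 0 for no effect and ±100 for the full control effect.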 Note: nearly all actives have a fitted effect of over 65% in size. To be noted: SW-13 ACC cells viability, CellTiter-Glo, 48 h; activity (max response): active compounds read low. The method, boiled down:
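SW-13 cells in ITS-supplemented serum-free DMEM were plated overnight, then exposed for 48 h at 37C to compound titrations (up to 46 uM final). Viability was read by CellTiter-Glo luminescence; four-parameter logistic fits gave IC50 and efficacy.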

Experiment [9] in a line: Cellular viability qHTS for adrenocortical cancer (ACC) cell line NCI-H295R (AID 1963990). Note: nearly all actives have a fitted effect of over 60% in size. The method, boiled down: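 Luminescent ATP read-out (CellTiter-Glo, 20 min RT) after 48 h drug exposure of NCI-H295R cells; a titration up to 46 uM final. Data normalized to doxorubicin (100% inhibition) and DMSO (0%); 4-parameter fit gives IC50, max response.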
The nature of experiment [10]: Quantitative highthroughput screen to assess conditional lethalithy of SEM cells grown in Human Plasma-Like Medium with dialyzed fetal bovine serum (HPLM+ds) (AID 1963882). For Viability: series mostly up to about 46 µM. Note: nearly all actives have a fitted effect of over 35% in size. The method, boiled down:
as §1

Experiment [11] can be described thus: Quantitative highthroughput screen to assess conditional lethalithy of SEM cells grown in RPMI1640 with unreated serum (RPMI+s) (AID 1963883).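 For Viability: 100% = DMSO wells and 0% = empty wells without cells.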 Note: nearly all actives have a fitted effect of over 35% in size. The method, boiled down: as §1
Experiment [12] is described as follows: Quantitative highthroughput screen to assess conditional lethalithy of SEM cells grown in RPMI1640 with dialyzed fetal bovine serum (RPMI+ds) (AID 1963884).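 For Viability: series mostly up to about 46 µM; 100% = DMSO control wells and 0% = empty wells without cells.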 Note: nearly all actives have a fitted effect of over 35% in size. The method, boiled down: as §1
The nature of experiment [13]: Quantitative highthroughput screen to assess conditional lethalithy of NOMO1 cells grown in Human Plasma-Like Medium with dialyzed fetal bovine serum (HPLM+ds) (AID 1963878).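 For Viability: 100% = DMSO wells and 0% = empty wells on each plate.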 Note: nearly all actives have a fitted effect of over 35% in size. The method, boiled down:
as §1

Several values for one entry are separate records, joined by “and”; a condition that tells them apart may be missing. Identical values can stand only once. Records with an inconclusive call do not appear. Values without a mark were called inactive. Activity calls are given as the source filed them. Calls come from the whole dose curve; as a rule, active = well fitted curve in the direction sought with a large enough effect; inconclusive = small, poorly fitted or top-dose-only effect, or another doubt; inactive = no such curve, though single readings can be large; an effect the other way counts as inactive or inconclusive.
Potency is the fitted concentration of half-maximal effect.

As to `Cc1ccc(C(=O)Nc2cccc(C(F)(F)F)c2)cc1Nc1nc(-c2cccnc2)nc2c1cnn2C`, the Potency in experiment [1] was 8.33 µM (active); in experiment [2] it was 6.61 µM (active); in [8], 2.51 µM (active); in [9], 3.16 µM (active). For the same compound, the Potency result in experiment [3], in experiment [4], in experiment [5], in [6] and in experiment [7] was “inactive” in each case.

As to `O=C1NC(=O)C(c2cnc3ccccn23)=C1c1cn2c3c(cc(F)cc13)CN(C(=O)N1CCCCC1)CC2`, the Potency in [1] is 231 nM (active) and 833 nM (active); in [2], 51.7 nM (active) and 372 nM (active); in experiment [5], 0.588 µM (active); in [7], 0.166 µM (active); in [10] it was 0.0209 µM (active); in experiment [11], 0.0186 µM (active). Moreover, the results for the Potency in experiment [12] and in experiment [9] were 0.0166 µM (active) and 25.1 µM (active), respectively. Also, the Potency result in experiment [3] and in [4] was “inactive” in each case.

Regarding `O=C1CSC(=O)N1C(CCc1ccncc1)COc1ccc(-c2cccc([N+](=O)[O-])c2)cc1` (centres undefined), the results for the Potency in experiment [1], in [2] and in experiment [8] were 7.42 µM (active), 4.17 µM (active) and 7.08 µM (active), respectively. For the same compound, the Potency entry in [3], in experiment [4], in [5], in experiment [6], in experiment [7] and in experiment [10] was “inactive” throughout.

As for `NCCCC(N)(C(=O)O)C(F)F` (centres undefined), the Potency entry in experiment [1], in experiment [2], in [3], in experiment [4], in experiment [5] and in experiment [6] was “inactive” throughout. In addition, the Potency result in [7], in experiment [10], in experiment [11], in experiment [12] and in [9] was “inactive” in each case. Besides, the activity (max response) in [8] is 1.41% and -0.581%.

`CCCCCN(CCC12CC3CC(CC(C3)C1)C2)C(=O)NCCCc1ccncc1`: the Potency is 8.33 µM (active) in [1] and 7.42 µM (active) in experiment [2]. The Potency result in [3], in experiment [13], in experiment [5], in experiment [6], in [7] and in experiment [10] was “inactive” in each case. Besides, the Potency result in experiment [11], in experiment [12] and in [9] was “inactive” in each case. The activity (max response) in experiment [8] was -15.8%.

As for `CC1(CN2CCC(n3c(=O)[nH]c4ccccc43)CC2)OCc2ccccc2-n2cccc21` (centres undefined), the Potency is 16.6 µM (active) in [1]; 21.1 µM (active) and 10.3 µM (active) and 14.8 µM (active) in [2]; 20.6 µM (active) and 25.1 µM (active) in [8]; 23.1 µM (active) in experiment [9]. Further, the Potency result in experiment [3], in experiment [13], in experiment [5], in experiment [6], in [7] and in experiment [11] was “inactive” in each case. The Potency result in experiment [12] was “inactive”.

As for `CCCCCCCCc1ccc(CCC(N)(CO)CO)cc1`, the Potency was 5.17 µM (active) in experiment [1]; 4.61 µM (active) in experiment [2]; 18.7 µM (active) in experiment [3]; 14.8 µM (active) in [13]; 23.5 µM (active) in experiment [5]; 18.7 µM (active) in experiment [6]. In addition, the Potency in [7] was 18.7 µM (active); in experiment [10], 23.5 µM (active); in experiment [8], 17.8 µM (active); in experiment [9], 7.08 µM (active).

Consider `CCOC(=O)c1ccc(OC(=O)CCCCCN=C(N)N)cc1`, for which the Potency entry in [1], in [2] and in experiment [9] was “inactive” in each case. For the same compound, the Potency in experiment [3] is 3.32 µM (active); in experiment [4], 3.32 µM (active); in experiment [5] it was 1.87 µM (active); in experiment [7], 7.43 µM (active). For the same compound, in experiment [8], the activity (max response) was 3.73%.

Consider `CN1CCN(Cc2ccc(NC(=O)Nc3ccc(Oc4cc(NC(=O)C5CC5)ncn4)cc3)cc2C(F)(F)F)CC1`, for which the Potency result in experiment [1] and in [2] was “inactive” each time. In addition, the Potency was 0.418 µM (active) in [3]; 0.372 µM (active) in experiment [13]; 0.526 µM (active) in experiment [5]; 0.418 µM (active) in experiment [6]; 0.469 µM (active) in [7]; 0.0209 µM (active) in experiment [10]. Further, the Potency in experiment [11] was 0.0118 µM (active); in experiment [12], 0.0083 µM (active); in experiment [8] it was 0.316 µM (active); in experiment [9] it was 1.26 µM (active).

On to `CCCc1cc(C(N)=S)ccn1`, for which the Potency entry in experiment [1], in experiment [2], in experiment [3], in [4], in experiment [6] and in experiment [7] was “inactive” in each case. The Potency result in experiment [10], in [11], in experiment [12] and in experiment [9] was “inactive” throughout. Further, the activity (max response) in experiment [8] is 7.42% and -7.33%.

`CC(C)c1cnn2c(NCc3ccccc3)cc(N[C@@H](CO)[C@H](O)CO)nc12`: the Potency is 1.03 µM (active) and 332 nM (active) in experiment [1]; 820 nM (active) and 263 nM (active) in experiment [2]; 0.743 µM (active) in experiment [3]; 0.662 µM (active) in experiment [13]; 1.32 µM (active) in [5]; 1.18 µM (active) in experiment [6]. Also, the Potency is 1.05 µM (active) in experiment [7]; 0.743 µM (active) in [10]; 0.59 µM (active) in experiment [11]; 0.743 µM (active) in experiment [12]; 0.891 µM (active) in experiment [8]; 0.631 µM (active) in experiment [9].

On to `Cc1ccc(S(=O)(=O)N[C@@H](Cc2ccccc2)C(=O)CCl)cc1`, for which the results for the Potency in experiment [1], in [2] and in [9] were 9.34 µM (active), 8.33 µM (active) and 22.4 µM (active), respectively. Further, the Potency entry in [3] and in experiment [4] was “inactive” in each case.

For `CC(C)(C)c1nc(-c2cccc(NS(=O)(=O)c3c(F)cccc3F)c2F)c(-c2ccnc(N)n2)s1`, the Potency in experiment [1] was 1.84 µM (active); in experiment [2], 16.6 µM (active); in experiment [3], 11.8 µM (active); in experiment [13], 2.96 µM (active); in experiment [6], 0.743 µM (active); in experiment [7], 2.96 µM (active). Also, the Potency entry in experiment [5] and in experiment [10] was “inactive” throughout.

With `NC(=O)c1cccc2[nH]c(-c3ccc([C@H]4CCCN4)cc3F)nc12`, the Potency in experiment [1] is 20.6 µM (active); in [2] it was 16.6 µM (active); in experiment [4], 18.7 µM (active); in experiment [11] it was 3.72 µM (active); in experiment [12], 2.64 µM (active); in experiment [9] it was 8.91 µM (active). For the same compound, the Potency result in experiment [3] was “inactive”.

As for `CC1=C[C@@H]2[C@@H]([C@@H](O)C[C@@]3(C)[C@H]2C[C@@H](C)[C@]3(O)C(=O)CO)[C@@]2(C)Cc3cnn(-c4ccccc4)c3C=C12`, the Potency in [1] was 0.731 µM (active); in [2], 1.03 µM (active); in experiment [12], 0.0526 µM (active); in [8], 22.4 µM (active); in experiment [9] it was 8.91 µM (active). For the same compound, the Potency entry in experiment [3] and in [4] was “inactive” each time.

With `C[C@@]1(c2cc(-c3cncnc3)c(F)cc2F)CCSC(N)=N1`, the Potency result in experiment [1] and in [9] was “inactive” in each case. Further, the Potency in [2] is 23.5 µM (active); in experiment [3] it was 1.66 µM (active); in [13], 3.72 µM (active); in experiment [5] it was 10.5 µM (active); in experiment [6], 16.6 µM (active); in [7] it was 11.8 µM (active). Further, the Potency was 7.43 µM (active) in experiment [11] and 16.6 µM (active) in experiment [12]. Besides, the activity (max response) in [8] was -2.1%.
